# Bioassay records: PubChem BioAssay, National Center for Advancing Translational Sciences (NCATS)
# PTHR1 agonist: qHTS for PTHR1 Agonists: Primary Screen; Parathyroid hormone/parathyroid hormone-related peptide receptor (Homo sapiens), Q03431; HEK293 GP2 PTHR1 cells, GloSensor cAMP luminescence, 1 h; Potency, µM (highest dose often 115 µM), actives largely listed as activators; 410,000 compounds, 0.075% hits; AID 743266, 2014; further: nearly all actives have a fitted effect of over 55% in size
#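 HEK-293-derived GP2 cells expressing PTHR1 and a GloSensor cAMP reporter, 3,000/well, plated overnight, given luciferin plus IBMX (each 0.5 mM as added) for 1 h at 37 °C, then compound for 1 h at 37 °C. Luminescence was read after 15 min at room temperature.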
# Glioma ERSR ind: qHTS for Inducers of the Endoplasmic Reticulum Stress Response (ERSR) in Human Glioma: qHTS; 420,000 compounds, 0.02% hits; Potency, µM, hits mostly activators; U87-MG GRP78 promoter luciferase reporter, 16 h; further: series mostly up to about 76 µM; nearly all actives have a fitted effect of over 35% in size
#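 ERSR induction read as luciferase luminescence (Bright-Glo, 10 min at room temperature) in stably transfected human U87-MG glioma cells exposed to compounds for 16 h, using GRP78 as sensor.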
# GLP-1R inv ag: qHTS of GLP-1 Receptor Inverse Agonists (Inhibition Mode); Glucagon-like peptide 1 receptor (Homo sapiens), P43220; HEK293 GLP-1R CRE-luciferase, luminescence, 24 h; GLP-1R form is constitutively active; Potency, µM (highest dose often 38.3 µM), most hits filed as inhibitors; 410,000 compounds, 1.6% hits; AID 624417, 2012; further: nearly all actives have a fitted effect of over 55% in size
#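 HEK293 cells stably co-expressing a cAMP-responsive luciferase reporter and constitutively active GLP-1R were seeded, incubated 12 h, then exposed to compounds for 24 h at 37 C. Luminescence was read 12 min after detection reagent; inverse agonists lower signal.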
# GLS inhibitor: qHTS for Inhibitors of Glutaminase (GLS) | Glutaminase kidney isoform, mitochondrial (Homo sapiens), O94925 | GLS enzymatic activity, qHTS titration | Potency, µM (series often up to 45.5 µM), most hits filed as inhibitors | 410,000 compounds, 0.21% hits | AID 624170, 2012
#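 Enzyme dispensed in phosphate buffer (45 mM, pH 8.2, 0.02% Tween-20), compounds pinned in, then 1 mM L-glutamine solution and the glutamate oxidase–HRP–Amplex Red mix added; fluorescence read immediately and again after 30 min at room temperature.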
# ALOX12 inh: Primary qHTS assay for inhibitors of human arachidonate 12S-lipoxygenase (ALOX12): Round 2. 580,000 compounds, 1.1% hits. purified 12hLO, xylenol orange hydroperoxide absorbance. Polyunsaturated fatty acid lipoxygenase ALOX12 (Homo sapiens), P18054. AID 1671190, 2021. Potency, µM (titrated, usually from 108 µM), usual class: inhibitors
# Target sequence (P18054 whole entry, looked up): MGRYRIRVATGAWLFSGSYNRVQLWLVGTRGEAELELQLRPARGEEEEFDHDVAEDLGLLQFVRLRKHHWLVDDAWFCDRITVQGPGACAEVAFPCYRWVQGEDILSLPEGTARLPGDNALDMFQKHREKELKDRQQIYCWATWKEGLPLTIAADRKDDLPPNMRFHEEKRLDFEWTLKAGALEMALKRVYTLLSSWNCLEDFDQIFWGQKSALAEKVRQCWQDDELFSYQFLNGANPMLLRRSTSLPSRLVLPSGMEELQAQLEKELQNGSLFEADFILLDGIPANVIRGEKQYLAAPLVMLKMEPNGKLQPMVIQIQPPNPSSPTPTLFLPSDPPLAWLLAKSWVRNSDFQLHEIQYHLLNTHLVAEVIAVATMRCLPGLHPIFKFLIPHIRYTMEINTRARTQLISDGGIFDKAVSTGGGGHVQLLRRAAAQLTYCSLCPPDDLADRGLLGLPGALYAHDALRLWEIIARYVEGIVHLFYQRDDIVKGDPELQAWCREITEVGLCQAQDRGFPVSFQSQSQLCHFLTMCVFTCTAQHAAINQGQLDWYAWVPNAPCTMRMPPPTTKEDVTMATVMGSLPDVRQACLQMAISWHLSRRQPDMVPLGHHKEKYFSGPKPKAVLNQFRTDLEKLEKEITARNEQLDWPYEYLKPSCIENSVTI
#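 Purified human 12hLO (150 nM final) in 25 mM Hepes, 0.01% Triton X-100, pH 7.0 was preincubated 15 min at room temperature with compound. Then 40 uM arachidonic acid was added, 30 min. Hydroperoxide was read by Fe-XO absorbance ratio 573/405 nm.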
# GLP-1R agonist: qHTS of GLP-1 Receptor Agonists; AID 624172, 2012; HEK293 GLP-1R CRE-luciferase, luminescence, 4-6 h; cells express a hypersensitive GLP-1R form; 380,000 compounds, 0.007% hits; Glucagon-like peptide 1 receptor (Homo sapiens), P43220; Potency, µM (doses to about 45.6 µM), hits mostly activators
# Numbers stand for hits; - = inactive; ? = inconclusive; . = no result given; ! = not confirmed by another sample. Compounds with a hit are over-represented: about 2.3% of the library has one in this group of screens. The call rests on the fitted dose curve; in most records, active means well fitted curve in the direction sought with a large enough effect; inconclusive means small, poorly fitted or top-dose-only effect, or another doubt; inactive means no such curve, though single readings can be large; an effect the other way counts as inactive or inconclusive.
SMILES,PTHR1 agonist,Glioma ERSR ind,GLP-1R inv ag,GLS inhibitor,ALOX12 inh,GLP-1R agonist
CCCC(=O)O[C@@H]1C[C@@H](C)N(C(=O)c2ccccc2)c2ccc(C)cc21,-,-,10µM,-,-,-
COc1ccc(/C=C/c2cc(C(F)(F)F)[nH]c(=O)n2)cc1OC,-,-,?,-,8.91µM,-
Cc1ccc(N=C2SC(C(=O)Nc3ccc(OC(F)(F)F)cc3)C(N)=C2C(=O)Nc2c(C)cc(C)cc2C)cc1 (configuration not stated),-,-,2.8µM,-,?,-
O=C(NCCNC1CCCCC1)c1ccco1,-,-,-,?,?,-
COc1ccc(NC(C)C(=O)Nc2ccc(C#N)cc2)cc1Cl (configuration not stated),-,-,?,-,-,-
NCc1oc(-c2ccccc2)cc1C(=O)O,-,-,-,-,10µM,-
CCn1c(/C=C/c2cc[n+](C)cc2)nc2ccccc21,-,-,-,-,11µM,-
O=S(=O)(Nc1cccc2cccnc12)c1ccccc1F,.,.,.,.,-,.
Cc1cc(C)c(NC(=O)CN)c(C)c1,-,-,-,0.89µM,-,-
Fc1ccc(C2CCNCC2COc2ccc3c(c2)OCO3)cc1 (configuration not stated),-,-,?,-,?,-
CCN(CC)CCNC(=O)c1nn(-c2ccc(Cl)cc2)c2c1CCc1cc(OC)ccc1-2,-,-,4.5µM,-,?,-
Cn1nc(C(=O)N2CCN(CC(=O)N3CCCC3)CC2)c2ccccc2c1=O,.,.,.,.,-,.
COc1ccc(/C=N\NC(=O)CNC(=O)C(c2ccccc2)c2ccccc2)cc1[N+](=O)[O-],-,-,?,-,-,-
CC1(C)CC(=O)C2=C(C1)NC(=O)CC2c1ccc(C(C)(C)C)cc1 (configuration not stated),.,.,.,.,-,.
Cc1ccc(CN2CCc3c(cc(C(=O)N4CCCN(C)CC4)n3C)C2)cc1,.,.,.,.,-,.
S=c1[nH]nc(-c2cccs2)n1C1CCCCC1,-,-,-,-,?,-
O=C1NCC(c2ccccc2)C1C(=O)N/N=C\c1ccc(-c2ccc(Cl)c(Cl)c2)o1 (configuration not stated),-,-,10µM,-,-,-
CC(C)(O)CCc1c(-c2ccc(O)cc2O)oc2c3c(cc(O)c2c1=O)OC(C)(C)C=C3,-,-,?,-,44.7µM,-
COc1cc(/C=C2/C(=O)NN(c3ccc(Cl)c(Cl)c3)C2=O)cc([N+](=O)[O-])c1O,-,-,?,?,35µM,-
COc1ccccc1C1CC(c2ccc(Br)cc2)=NN1C(=O)c1cccnc1 (configuration not stated),-,-,?,-,-,-
Cc1noc(C)c1C1CCCN1Cc1cn(-c2ccccc2)nn1 (configuration not stated),.,.,.,.,-,.
CCOC(=O)c1cnn(-c2ccc(OC)cc2)c1C1CCN(C(=O)OC(C)(C)C)CC1,-,-,?,-,14.1µM,-
CSc1ccc(NC(=O)C2(C)CCN2C(=O)c2ccccc2CCc2ccccc2)cc1 (configuration not stated),-,-,10µM,-,-,-
Cc1ccc(NCC(O)Cn2c3ccccc3n3c(=O)cc(C)c(C#N)c23)cc1C (configuration not stated),.,.,.,.,-,.
Cc1ccc(C)c(CS(=O)(=O)Cc2noc(C(C)(C)C)n2)c1,.,.,.,.,-,.
O=C(O)C1C2C=CC(C2)C1C(=O)NCc1ccc(Cl)c(Cl)c1 (configuration not stated),-,-,11.2µM,-,-,-
